Test results taken from PubChem BioAssay (NCATS).
Results filed as inconclusive are left out. Calls of active or inactive are those of the source. Unless noted, the call rests on the fitted dose curve; in most records, active means well fitted cell-killing curve with a large enough effect; inconclusive means small, poorly fitted or top-dose-only effect, or effect the other way; inactive means no such curve, though single readings can be large or run the other way.

Tests used:
[1] = Quantitative High-Throughput drug screen in 47 multiple myeloma cell lines against the NCATS MIPE library collection: L363_DSMZ cell viability assay (AID 1918984); further: nearly all actives have a fitted effect of over 40% in size
Summary of the method: (§1)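 qHTS format: cells plated (500/well), pin-dosed with MIPE 4.0 compounds, kept 48 h at 37 °C. Readout was CellTiter-Glo luminescence, median RLU.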

[2] = Quantitative High-Throughput drug screen in 47 multiple myeloma cell lines against the NCATS MIPE library collection: KMS34_JCRB cell viability assay (AID 1918985); further: nearly all actives have a fitted effect of over 40% in size
Summary of the method: as §1

[3] = Quantitative High-Throughput drug screen in 47 multiple myeloma cell lines against the NCATS MIPE library collection: OCIMY7_PLB cell viability assay (AID 1918987); further: nearly all actives have a fitted effect of over 65% in size
Summary of the method: as §1

[4] = Quantitative High-Throughput drug screen in 47 multiple myeloma cell lines against the NCATS MIPE library collection: OCIMY5_PLB cell viability assay (AID 1918988); further: nearly all actives have a fitted effect of over 65% in size
Summary of the method: as §1

[5] = Quantitative High-Throughput drug screen in 47 multiple myeloma cell lines against the NCATS MIPE library collection: OPM1_PLB cell viability assay (AID 1918989); further: nearly all actives have a fitted effect of over 40% in size
Summary of the method: as §1

[6] = Quantitative High-Throughput drug screen in 47 multiple myeloma cell lines against the NCATS MIPE library collection: SKMM1_PLB cell viability assay (AID 1919863); conditions: SKMM1 myeloma viability, CellTiter-Glo ATP, 48 h; viability: stronger effect = lower value; further: nearly all actives have a fitted effect of over 35% in size
Summary of the method: as §1

[7] = Quantitative High-Throughput drug screen in 47 multiple myeloma cell lines against the NCATS MIPE library collection: U266_ATCC cell viability assay (AID 1919864); further: nearly all actives have a fitted effect of over 35% in size
Summary of the method: as §1

[8] = Quantitative High-Throughput drug screen in 47 multiple myeloma cell lines against the NCATS MIPE library collection: XG6_PLB cell viability assay (AID 1919865); further: nearly all actives have a fitted effect of over 40% in size
Summary of the method: as §1

[9] = Quantitative High-Throughput drug screen in 47 multiple myeloma cell lines against the NCATS MIPE library collection: XG1_PLB cell viability assay (AID 1919866); further: nearly all actives have a fitted effect of over 35% in size
Summary of the method: as §1

[10] = Quantitative High-Throughput drug screen in 47 multiple myeloma cell lines against the NCATS MIPE library collection: VP6_DJ cell viability assay (AID 1919867); further: nearly all actives have a fitted effect of over 40% in size
Summary of the method: as §1

[11] = Quantitative High-Throughput drug screen in 47 multiple myeloma cell lines against the NCATS MIPE library collection: UTMC2_PLB cell viability assay (AID 1919868); conditions: CellTiter-Glo ATP luminescence, 48 h; viability (% of DMSO control): at 45.8 µM (top of the series) unless noted; further: nearly all actives have a fitted effect of over 55% in size
Summary of the method: as §1

[12] = Quantitative High-Throughput drug screen in 47 multiple myeloma cell lines against the NCATS MIPE library collection: RPMI8226_ATCC cell viability assay (AID 1919871); further: nearly all actives have a fitted effect of over 30% in size
Summary of the method: as §1

[13] = Quantitative High-Throughput drug screen in 47 multiple myeloma cell lines against the NCATS MIPE library collection: KMS11_JCRBsus cell viability assay (AID 1919873); further: nearly all actives have a fitted effect of over 50% in size
Summary of the method: as §1

[14] = Quantitative High-Throughput drug screen in 47 multiple myeloma cell lines against the NCATS MIPE library collection: KMS28BM_JCRB cell viability assay (AID 1919874); further: nearly all actives have a fitted effect of over 35% in size
Summary of the method: as §1

[15] = qHTS drug screen for cell cycle checkpoint inhibitors in PARPi-resistant BRCA-mutant ovarian cancer cell lines. (AID 1963452; calls by dose curve); conditions: PEO1/OlaR viability, CellTiter-Glo luminescence, 96 h; for Z-AUC: stronger effect = lower value
Summary of the method: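 PEO1, PEO4 and PEO1/OlaR ovarian cancer cells, 600 per well, exposed 96 h at 37C to a dilution series. Viability read by CellTiter-Glo luminescence, normalized to DMSO and empty wells; activity summarized as Z-AUC.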

[16] = Quantitative High-Throughput drug screen in 47 multiple myeloma cell lines against the NCATS MIPE library collection: PE2_PLB cell viability assay (AID 1919869); further: nearly all actives have a fitted effect of over 35% in size
Summary of the method: as §1

[17] = Quantitative High-Throughput drug screen in 47 multiple myeloma cell lines against the NCATS MIPE library collection: PCM6_Riken cell viability assay (AID 1919870); further: nearly all actives have a fitted effect of over 30% in size
Summary of the method: as §1

[18] = Quantitative High-Throughput drug screen in 47 multiple myeloma cell lines against the NCATS MIPE library collection: OPM2_DSMZ cell viability assay (AID 1919872); further: nearly all actives have a fitted effect of over 30% in size
Summary of the method: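 We plated 500 myeloma cells per well, pinned in MIPE 4.0 compounds, and incubated for 48 hours at 37C. ATP was then quantified with CellTiter-Glo, with DMSO and media-only wells defining 100% and 0%.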

[19] = measured here: PEO1 parental Z-AUC
Potency means the concentration at half of the fitted maximal effect.

In the case of `CN1CCC(CNc2ccc3ncc(-c4cccc(OC(F)(F)F)c4)n3n2)CC1`, the Potency [1] is reported as 7.43 µM (active), the Potency [2] is reported as 20.9 µM (active) and the Potency [3] is reported as 4.69 µM (active). For the same compound, the Potency [4] was 14.8 µM (active), the Potency [5] was 6.62 µM (active) and the Potency [6] was 23.5 µM (active). For the same compound, the Potency [7] was 9.35 µM (active), the Potency [8] was 5.9 µM (active) and the Potency [9] was 5.9 µM (active). The Potency [10] was 7.43 µM (active), the Potency [11] was 5.9 µM (active) and the Potency [12] was 20.9 µM (active). The Potency [13] was 6.62 µM (active), the Potency [14] was 8.33 µM (active) and the Z-AUC [15] was -0.465 (inactive). It also gave a Z-AUC [15, 19] of -0.0601 and a Z-AUC ([15]; measured here: PEO4 Z-AUC) of -0.00259.

In the case of `COc1cc2c(NC3CCN(C(C)C)CC3)nc(C3CCCCC3)nc2cc1OCCCN1CCCC1`, the Potency [1] is reported as 5.26 µM (active), the Potency [2] is reported as 5.26 µM (active) and the Potency [3] is reported as 16.6 µM (active). The Potency [4] was 6.62 µM (active), the Potency [5] was 3.32 µM (active) and the Potency [6] was 11.8 µM (active). The Potency [7] was 2.96 µM (active), the Potency [8] was 2.64 µM (active) and the Potency [9] was 4.69 µM (active). The Potency [10] was 5.9 µM (active), the Potency [11] was 13.2 µM (active) and the Potency [16] was 5.26 µM (active). The Potency [17] was 3.32 µM (active), the Potency [12] was 6.62 µM (active) and the Potency [18] was 7.43 µM (active). For the same compound, the Potency [13] was 8.33 µM (active), the Potency [14] was 14.8 µM (active) and the Z-AUC [15] was 0.841 (inactive). The Z-AUC [15, 19] was 0.768 and the Z-AUC ([15]; measured here: PEO4 Z-AUC) was 0.938.

In the case of `O=C(O)c1ccc2c(c1)nc(Nc1cccc(Cl)c1)c1ccncc12`, the Potency [1] is reported as 4.69 µM (active), the Potency [2] is reported as 10.5 µM (active) and the Potency [3] is reported as 2.35 µM (active). For the same compound, the Potency [4] was 13.2 µM (active), the Potency [5] was 9.35 µM (active) and the Potency [6] was 10.5 µM (active). The Potency [7] was 5.26 µM (active), the Potency [8] was 3.72 µM (active) and the Potency [9] was 4.18 µM (active). For the same compound, the Potency [10] was 5.9 µM (active), the Potency [11] was 2.64 µM (active) and the Potency [16] was 2.64 µM (active). The Potency [17] was 2.64 µM (active), the Potency [12] was 18.7 µM (active) and the Potency [18] was 20.9 µM (active). For the same compound, the Potency [13] was 7.43 µM (active), the Z-AUC [15] was -0.0299 (inactive) and the Z-AUC [15, 19] was -0.574. It also gave a Z-AUC ([15]; measured here: PEO4 Z-AUC) of -0.726.

With `Cc1[nH]nc2ccc(-c3cncc(OC[C@@H](N)Cc4ccccc4)c3)cc12` the Potency [1] was 0.935 µM (active), the Potency [2] was 4.69 µM (active) and the Potency [3] was 0.0332 µM (active). For the same compound, the Potency [4] was 3.32 µM (active), the Potency [5] was 2.35 µM (active) and the Potency [6] was 8.33 µM (active). The Potency [7] was 0.059 µM (active), the Potency [8] was 0.935 µM (active) and the Potency [9] was 0.59 µM (active). For the same compound, the Potency [11] was 0.59 µM (active), the Potency [16] was 1.18 µM (active) and the Potency [17] was 0.526 µM (active). For the same compound, the Potency [12] was 5.9 µM (active), the Potency [18] was 9.35 µM (active) and the Potency [13] was 1.18 µM (active). The Potency [14] was 0.296 µM (active), the Z-AUC [15] was -1.08 (inactive) and the Z-AUC [15, 19] was -1.59. The Z-AUC ([15]; measured here: PEO4 Z-AUC) was -1.81.

For `C1=CCOCc2cc(ccc2OCCN2CCCC2)Nc2nccc(n2)-c2cccc(c2)OCC1`, the Potency [1] was 0.743 µM (active), the Potency [2] was 2.35 µM (active) and the Potency [3] was 1.18 µM (active). The Potency [4] was 2.35 µM (active), the Potency [5] was 3.32 µM (active) and the Potency [6] was 9.35 µM (active). The Potency [7] was 5.26 µM (active), the Potency [8] was 1.87 µM (active) and the Potency [9] was 2.64 µM (active). The Potency [10] was 1.05 µM (active), the Potency [11] was 1.48 µM (active) and the Potency [16] was 1.66 µM (active). The Potency [12] was 5.9 µM (active), the Potency [18] was 7.43 µM (active) and the Potency [13] was 1.32 µM (active). The Potency [14] was 2.35 µM (active).

For `Cc1nc(N)ncc1-c1nc(N2CCOCC2)c2sc(C(C)(C)O)cc2n1`, the Potency [1] was 0.0743 µM (active), the Potency [2] was 1.66 µM (active) and the Potency [3] was 1.18 µM (active). The Potency [4] was 0.662 µM (active), the Potency [5] was 1.18 µM (active) and the Potency [6] was 0.166 µM (active). The Potency [7] was 5.26 µM (active), the Potency [8] was 3.32 µM (active) and the Potency [9] was 1.66 µM (active). For the same compound, the Potency [11] was 0.332 µM (active), the Potency [16] was 1.05 µM (active) and the Potency [12] was 0.264 µM (active). For the same compound, the Potency [13] was 0.0833 µM (active), the Z-AUC [15] was 0.231 (inactive) and the Z-AUC [15, 19] was 0.219. For the same compound, the Z-AUC ([15]; measured here: PEO4 Z-AUC) was 0.116.

With `CNC(=O)c1cc(Oc2ccc(NC(=O)Nc3cc(C(C)(C)C)nn3-c3ccc4ncccc4c3)c(F)c2)ccn1` the Potency [1] was 18.7 µM (active), the Potency [2] was 7.43 µM (active) and the Potency [3] was 6.62 µM (active). For the same compound, the Potency [4] was 6.62 µM (active), the Potency [5] was 5.26 µM (active) and the Potency [6] was 14.8 µM (active). The Potency [7] was 13.2 µM (active), the Potency [8] was 7.43 µM (active) and the Potency [9] was 7.43 µM (active). For the same compound, the Potency [11] was 4.18 µM (active), the Potency [16] was 5.26 µM (active) and the Potency [17] was 2.64 µM (active). For the same compound, the Potency [12] was 16.6 µM (active), the Potency [18] was 18.7 µM (active) and the Potency [14] was 9.35 µM (active). For the same compound, the Z-AUC [15] was 0.924 (inactive), the Z-AUC [15, 19] was 1.09 and the Z-AUC ([15]; measured here: PEO4 Z-AUC) was 1.19.

For `NC(=O)Nc1cc(-c2cccc(F)c2)sc1C(=O)N[C@H]1CCCNC1`, the Potency [1] was 0.0166 µM (active), the Potency [2] was 0.0935 µM (active) and the Potency [3] was 0.264 µM (active). For the same compound, the Potency [4] was 0.0743 µM (active), the Potency [5] was 0.296 µM (active) and the Potency [6] was 7.43 µM (active). For the same compound, the Potency [7] was 5.9 µM (active), the Potency [8] was 0.0833 µM (active) and the Potency [9] was 0.187 µM (active). The Potency [10] was 0.166 µM (active), the Potency [11] was 0.105 µM (active) and the Potency [16] was 0.469 µM (active). The Potency [17] was 4.69 µM (active), the Potency [18] was 2.64 µM (active) and the Potency [13] was 0.526 µM (active). For the same compound, the Potency [14] was 1.87 µM (active), the Potency [15] was 0.11 µM (active) and the Z-AUC [15, 19] was -1.9. The Z-AUC ([15]; measured here: PEO4 Z-AUC) was -1.5.

For `COC(=O)Nc1ccc(-c2nc(N3CCOCC3)c3cnn(C4CCN(Cc5cccnc5)CC4)c3n2)cc1`, the Potency [1] was “inactive”, the Potency [2] was 0.059 µM (active) and the Potency [3] was 23.5 µM (active). The Potency [4] was 20.9 µM (active), the Potency [5] was 0.0833 µM (active) and the Potency [6] was 2.09 µM (active). For the same compound, the Potency [7] was 18.7 µM (active), the Potency [8] was 0.0118 µM (active) and the Potency [9] was 0.0235 µM (active). The Potency [10] was 0.0469 µM (active), the Potency [16] was 0.0469 µM (active) and the Potency [17] was 0.526 µM (active). The Potency [12] was 0.0118 µM (active), the Potency [18] was 0.296 µM (active) and the Potency [13] was 0.0296 µM (active). For the same compound, the Potency [14] was 0.418 µM (active).
